Assay results: PubChem BioAssay AID652017 (The Scripps Research Institute Molecular Screening Center, 2013)
Among all 370,000 compounds or so, about 3,800 (1%) were called active. Rule as the data show it: active = activation above about 7.8%; inactive = the rest. The entries come from a sample that favours actives as a whole.

Assay: SMARCA2 (BRM) function activators, primary screen, cell-based, luminescence, high throughput (AID 652017);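 also: 0% = vehicle wells and 100% = reference activator wells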
Details: MG213 cells, MMTV-luciferase reporter, dexamethasone, overnight; at 9.1 µM; hits give high values
For `Cc1ccc(C(=O)Nc2nc(N)n(-c3ccccc3)n2)cc1`, the activation was -1.21% (inactive). With `Cc1cc(-c2nc(C)c(-c3nnc(SCC(=O)Nc4ccccc4)n3C)s2)no1` the activation was -1.01% (inactive). For `O=S1(=O)c2ccc(Br)cc2OC[C@@H](Cc2ccccc2)N1Cc1cn(Cc2ccco2)nn1`, the activation was -0.61% (inactive). With `COC(=O)[C@H](CC(C)C)NS(=O)(=O)c1c(F)cccc1F` the activation was -3.1% (inactive). With `CCOC(=O)c1c(C)[nH]c(C2=NNC(=NC(C)COC)SC2)c1C` (stereo not given) the activation was 10.5% (active). In the case of `COc1ccc(-c2cc(-c3ccc(N)cc3)nc(N)c2C#N)cc1OC`, the activation is reported as 8.11% (active). With `CCOC(=O)[C@@]12CCC3=C1N(CCC3)C(=O)[C@H](CC(=O)N1CCN(C(=O)c3ccco3)CC1)C2` the activation was -0.99% (inactive). In the case of `COC(=O)[C@]12C[C@H](CC(=O)NCc3cccs3)C(=O)N(CCc3ccc(OC)c(OC)c3)C1=C[C@H](C(C)C)O[C@@H]2C1CC1`, the activation is reported as -3.39% (inactive). With `COc1cccc(OCCOc2cccc(/C=N/n3cnnc3)c2)c1` the activation was 10.1% (active). With `CCc1ccc(NC2Nc3cc(C)nn3S2)cc1` (stereo not given) the activation was 8.13% (active). In the case of `O=C(OCC(=O)c1cccs1)c1ccc([N+](=O)[O-])o1`, the activation is reported as -0.97% (inactive). For `CCOc1ccc(-n2c(SCC(=O)Nc3cc(C)c(NC(=O)c4ccccc4)cc3OC)nnc2-c2cccs2)cc1`, the activation was -4.31% (inactive). For `CC(C)NC(=O)C(=O)NCCN1CCN(S(=O)(=O)c2ccc(Cl)cc2)CC1`, the activation was -1.85% (inactive). With `O=C(NCc1ccccc1)c1onc(CSc2nc3ccccc3[nH]2)c1C(=O)NCc1ccccc1` the activation was -0.17% (inactive). For `CC1CN(Cc2ccco2)C(=S)N(c2ccccc2)C1=O` (stereo not given), the activation was -1.86% (inactive). For `O=C(c1cc(C2CCCCN2S(=O)(=O)c2ccccc2)on1)N1CCOCC1` (stereo not given), the activation was -0.23% (inactive). For `COc1ccc(C(=O)N2CCN(c3ncccn3)CC2)cc1S(=O)(=O)N1CCOCC1`, the activation was -2.62% (inactive). With `CCOC(=O)c1ccccc1NC(=O)c1c(N)n(C)c(=O)[nH]c1=O` the activation was -0.83% (inactive). For `CC(=O)Nc1ccc(Nc2c3ccccc3nc3ccccc23)cc1`, the activation was 8.59% (active). In the case of `COc1ccc(N=C(C)c2sc3ccccc3c2O)cc1`, the activation is reported as 11.4% (active). With `C=CCOc1ccc(Cl)cc1CNCCCN1CCOCC1` the activation was -1.83% (inactive). With `CC(C)CNC(=O)C1(C)CCCN1C(=O)CSc1ccccc1` (stereo not given) the activation was -1.93% (inactive). With `Cc1cc(-c2n[nH]c(=S)n2/N=C/C(Br)=C/c2ccccc2)n[nH]1` the activation was 12.8% (active). With `Cc1cc(NS(=O)(=O)c2ccc(NC(=O)CSc3nnc(-c4ccc(C(C)(C)C)cc4)n3Cc3ccco3)cc2)nc(C)n1` the activation was -2% (inactive). For `COCCn1c(C)cc(C(=O)CSc2nc3ccccc3c(=O)n2C(C)COC)c1C` (stereo not given), the activation was -2.97% (inactive). For `COc1ccccc1OCCNC(=O)CCNC(=O)c1ccccc1Cl`, the activation was 0.37% (inactive). For `COc1ccc(Sc2ccc(NC(=O)c3cccc(Cl)c3)cc2C#N)cc1`, the activation was -0.62% (inactive). With `CSc1ccc(/C=C/C(=O)NC23CC4CC(CC(C4)C2)C3)cc1` the activation was 1.32% (inactive). With `CC1(C)CC(=O)C=C(NCCCNC2CCCCC2)C1` the activation was 10.6% (active). For `CN(C)CC(=O)N[C@@H]1C[C@@H]2O[C@H](CO)CC[C@@H]2O[C@@H]1CCc1ccc(C#Cc2ccccc2)cc1`, the activation was 0.56% (inactive). For `Cc1ccc(-n2cc3ccc([N+](=O)[O-])cc3n2)cc1`, the activation was 3.85% (inactive). In the case of `COc1ccc(C)cc1N(C)C(=O)c1coc(=O)c2ccccc12`, the activation is reported as -4.4% (inactive). With `COC(=O)[C@]12C[C@H](CC(=O)NCC34CC5CC(CC(C5)C3)C4)C(=O)N(Cc3ccc(Cl)cc3Cl)C1=C[C@H](COCc1ccccc1)O[C@@H]2C` the activation was -1.25% (inactive). With `COC(=O)C1C(=O)c2c([nH]c(C(=O)OCCSC)c2C)CC1C` (stereo not given) the activation was 15.2% (active). With `CC(OC(=O)c1cccnc1Cl)C(=O)NC1CCCCC1` (stereo not given) the activation was -0.77% (inactive). With `COc1cc(OC)cc(-c2cc3ccc(F)cc3cn2)c1` the activation was 7.74% (inactive). In the case of `Cc1nc2cc(S(=O)(=O)C(F)(F)F)ccc2s1`, the activation is reported as 5.28% (inactive). In the case of `COc1ccc(N2CCN(CCNS(=O)(=O)c3ccc([N+](=O)[O-])cc3)CC2)cc1`, the activation is reported as -3.04% (inactive). For `COC(=O)[C@]12C[C@H](CC(=O)NCc3ccccc3)C(=O)N(Cc3ccccc3)C1=C[C@H](COCc1ccccc1)O[C@@H]2C`, the activation was 2.84% (inactive). With `O=C(CC1CCCCC1)NCc1ccccc1` the activation was 2.93% (inactive). For `CCCCCN1CCCCC(NC(=O)C(C)CCC)C1=O` (stereo not given), the activation was -0.09% (inactive). For `CCOC(=O)[C@]12CCCCC/C=C\1N(Cc1ccc(OC)cc1)C(=O)[C@H]2CC(=O)NCCCN1CCCC1=O`, the activation was -2.38% (inactive). In the case of `CCOC(=O)[C@]12CCCC3=C1N(CCC3)C(=O)[C@@H](CC(=O)NCc1cccs1)C2`, the activation is reported as -4.78% (inactive). With `COc1ccc(C(CNC(=O)c2ccc(S(=O)(=O)Nc3ccccc3F)cc2)N(C)C)cc1` (stereo not given) the activation was 8.4% (active). For `CC1(C)CC(=O)C=C(NCCCN2CCCC2=O)C1`, the activation was 0.48% (inactive). In the case of `CC1(C)CC(=O)C=C(NCCN2CCNCC2)C1`, the activation is reported as -1.09% (inactive). In the case of `Cc1nc(N)sc1N=Nc1c(C)n(C)n(-c2ccccc2)c1=O`, the activation is reported as -4.59% (inactive). In the case of `Fc1ccc(/C=N/Nc2nc(-c3cccnc3)nc3ccccc23)cc1`, the activation is reported as 11.3% (active). For `Cc1ccc(NC(=S)NNC(=O)CSc2nnc(SCc3ccccc3Cl)s2)cc1`, the activation was -6.06% (inactive). In the case of `CCOC(=O)c1cc2cc(-c3c(C(=O)OCC)oc4cc(O)cc(O)c4c3=O)ccc2o1`, the activation is reported as -3.39% (inactive). In the case of `CC(C)Oc1ccc(C(=O)NCC(=O)Nc2ccc3c(c2)CCC3)cc1`, the activation is reported as 5.66% (inactive). In the case of `CC(=O)c1sc(NC(=O)c2ccc(C)cc2)nc1C`, the activation is reported as 9.69% (active). With `COc1ccc(S(=O)(=O)N2CCOCC2)cc1NC(=O)Cc1coc2cc(C)ccc12` the activation was -0.89% (inactive). For `Cc1ccc(S(=O)(=O)NC(C)C(=O)NCc2ccc(Cl)cc2)cc1` (stereo not given), the activation was 8.48% (active). With `Cn1c(-c2ccc(C(F)(F)F)cc2)cc2onc(-c3ccccc3)c2c1=O` the activation was 5.26% (inactive). In the case of `C=CCN(C)CC#Cc1ccccc1`, the activation is reported as 0.78% (inactive). In the case of `O=S1(=O)C[C@@H](N2CCN(CCO)CC2)[C@H](COCc2ccccc2)N1`, the activation is reported as -4.94% (inactive). In the case of `N#Cc1cccc(NC(=O)COC(=O)c2ccccc2C(=O)c2ccc(Cl)c([N+](=O)[O-])c2)c1`, the activation is reported as 6.3% (inactive). For `COc1ccc(CN(C)Cc2nc3cc(OC)c(OC)cc3c(=O)[nH]2)c(OC)c1`, the activation was -2.98% (inactive). For `CC1(C(=O)NCc2ccccc2)CSCC(=O)N1CCCN1CCOCC1` (stereo not given), the activation was -6.77% (inactive).
